Results from PubChem BioAssay (NCATS).
Results filed as inconclusive are left out. Entries that show only a call come without a potency. Unmarked numbers belong to inactive results. Active and inactive are the calls of the source. Calls follow the shape of the dose curve; as a rule, active = well fitted curve in the direction sought with a large enough effect; inconclusive = small, poorly fitted or top-dose-only effect, or another doubt; inactive = no such curve, though single readings can be large; an effect the other way counts as inactive or inconclusive.

Tests used:
CRL-7250 = normal cell line; assay: Cytotoxic Profiling of Annotated Libraries Using Quantitative High-Throughput Screening (AID 1296008); settings: Five cell lines viability, CellTiter-Glo ATP luminescence, 48-72 h; max response: active compounds read low; also: nearly all actives have a fitted effect of over 60% in size; also: potency is read from the fitted curve at half-maximal effect
In short: (§1)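 Cells exposed to compounds for 48 or 72 hr at 37 degrees Celsius. Viability read as ATP-coupled luminescence with CellTiter-Glo after 10 min at room temperature.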

HEK293 = assay: as above; settings: Five cell lines viability, CellTiter-Glo ATP luminescence, 48-72 h; max response: active compounds read low
In short: as §1

HaCat [1] = assay: as above; settings: Five cell lines viability, CellTiter-Glo ATP luminescence, 48-72 h; max response: active compounds read low
In short: as §1

NIH3T3 [2] = assay: as above; settings: Five cell lines viability, CellTiter-Glo ATP luminescence, 48-72 h; max response: active compounds read low
In short: as §1

C33A = assay: Primary qHTS to identify gynecologic anti-cancer compounds using libraries of approved drugs and bioactive compounds (AID 1345084); settings: Gynecologic cancer cell panel viability, ATPlite luminescence, 48 h; series mostly up to 57.5 µM; also: nearly all actives have a fitted effect of over 55% in size; also: potency is read from the fitted curve at half-maximal effect
In short: (§2)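 Cells, 1,000 per well, were allowed to settle for 16 h at 37 C before compound addition. Five concentrations were tested for 48 h, and viability was read by ATPlite luminescence after 15 min at room temperature.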

CAOV3 = assay: as above; settings: Gynecologic cancer cell panel viability, ATPlite luminescence, 48 h; series mostly up to 57.5 µM
In short: as §2

CASKI = assay: as above; settings: Gynecologic cancer cell panel viability, ATPlite luminescence, 48 h; series mostly up to 57.5 µM
In short: as §2

Es-2 = assay: as above; settings: Gynecologic cancer cell panel viability, ATPlite luminescence, 48 h; series mostly up to 57.5 µM
In short: as §2

HeLa = assay: as above; settings: Gynecologic cancer cell panel viability, ATPlite luminescence, 48 h; series mostly up to 57.5 µM
In short: as §2

Hek293T = assay: as above; settings: Gynecologic cancer cell panel viability, ATPlite luminescence, 48 h, control line for the selectivity index; series mostly up to 57.5 µM
In short: as §2

JEG-3 = assay: as above; settings: Gynecologic cancer cell panel viability, ATPlite luminescence, 48 h; series mostly up to 57.5 µM
In short: as §2

OV90 = assay: as above; settings: Gynecologic cancer cell panel viability, ATPlite luminescence, 48 h; series mostly up to 57.5 µM
In short: as §2

HACAT [3] = assay: qHTS assay to identify novel small-molecules to repurpose for Merkel cell carcinoma treatment (AID 1296009); settings: MCC and control cell lines, CellTiter-Glo viability, 72 h; at 44.8 µM (top of the series) unless noted; also: nearly all actives have a fitted effect of over 60% in size
In short: (§3)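 CellTiter-Glo luminescence after 72 hr compound exposure at 37 degree celsius gave cell viability. Libraries NPC and MIPE were run as 8- and 11-point dose responses; RLUs normalized to DMSO (negative) and no-cell (cytotoxicity) controls.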

NIH3T3 [4] = assay: as above; settings: MCC and control cell lines, CellTiter-Glo viability, 72 h; series mostly up to 44.8 µM
In short: as §3

CC(C)(C)c1ccc(C(=O)Nc2cc(Cl)c(Br)cc2C(=O)O)cc1
max response (CRL-7250): -0.778% | Potency (HEK293): 23100 nM (active) | max response (HaCat [1]): -1.9% | max response (NIH3T3 [2]): -19.1% | Potency (C33A): inactive | Potency (CAOV3): inactive | Potency (CASKI): inactive | Potency (Es-2): inactive | Potency (HeLa): inactive | Potency (Hek293T): inactive | Potency (JEG-3): inactive | Potency (OV90): inactive

CCCCC1CCN(CCCN2C(=O)CCc3ccccc32)CC1
max response (CRL-7250): -13.3% | Potency (HEK293): 18400 nM (active) | max response (HaCat [1]): -2.1% | max response (NIH3T3 [2]): -7.86% | Potency (C33A): inactive | Potency (CAOV3): inactive | Potency (CASKI): inactive | Potency (Es-2): inactive | Potency (HeLa): inactive | Potency (Hek293T): inactive | Potency (JEG-3): inactive | Potency (OV90): inactive

CCCCCCOC(=O)/N=C(\N)c1ccc(NCc2nc3cc(C(=O)N(CCC(=O)OCC)c4ccccn4)ccc3n2C)cc1
max response (CRL-7250): -1.92% | Potency (HEK293): 18400 nM (active) | max response (HaCat [1]): -18.9% | max response (NIH3T3 [2]): -4.93% | Potency (C33A): inactive | Potency (CAOV3): inactive | Potency (CASKI): inactive | Potency (Es-2): inactive | Potency (HeLa): inactive | Potency (Hek293T): inactive | Potency (JEG-3): inactive | Potency (OV90): inactive

COc1ccc(-c2cc3onc(-c4ccncc4)c3c(=O)n2C)cc1
Potency (CRL-7250): 651 nM (active) | Potency (HEK293): 1300 nM (active) | max response (HaCat [1]): -2.33%

CCOC(=O)[C@@]1(CCCCCCOc2ccc(Cl)cc2)CO1
max response (CRL-7250): -16.7% | Potency (HEK293): 8310 nM (active) | max response (HaCat [1]): 3.74% | max response (NIH3T3 [2]): -15.5%

C#CCCCn1cc(-c2cccc3c2N[C@H](C)CC(=O)N3)cn1
max response (CRL-7250): -3.86% | max response (HEK293): -13.5% | max response (HaCat [1]): 0.674% | max response (NIH3T3 [2]): -3.84% | Potency (C33A): inactive | Potency (CAOV3): inactive | Potency (CASKI): inactive | Potency (Es-2): inactive | Potency (HeLa): 891 nM (active) | Potency (Hek293T): inactive | Potency (JEG-3): inactive | Potency (OV90): inactive

Cc1cccc(CC(=O)N2CCc3c2ccc(-c2cn(C)c4ncnc(N)c24)c3F)n1
Potency (CRL-7250): 1840 nM (active) | Potency (HEK293): 5800 nM (active) | outcome (HaCat [1]): inactive | max response (NIH3T3 [2]): 3.48% | outcome (HACAT [3]): inactive | Potency (C33A): inactive | Potency (CAOV3): inactive | Potency (CASKI): inactive | Potency (Es-2): inactive | Potency (HeLa): inactive | Potency (Hek293T): inactive | Potency (JEG-3): inactive | Potency (OV90): inactive

CC(=O)C1=C(O)C=C2Oc3c(C(C)=O)c(O)c(C)c(O)c3[C@]2(C)C1=O
outcome (CRL-7250): inactive | max response (HEK293): 0.521% | outcome (HaCat [1]): inactive | outcome (NIH3T3 [2]): inactive | outcome (HACAT [3]): inactive | Potency (NIH3T3 [4]): inactive | Potency (C33A): inactive | Potency (CAOV3): inactive | Potency (CASKI): inactive | Potency (Es-2): inactive | Potency (HeLa): inactive | Potency (Hek293T): inactive | Potency (JEG-3): inactive | Potency (OV90): inactive

Cc1cc(-c2nc(-c3ccc(OC(F)(F)F)cc3)no2)nn1Cc1ccnc(N2CCN(C3CC3)CC2)c1
Potency (CRL-7250): 25.9 nM (active) | Potency (HEK293): 6.5 nM (active) | max response (HaCat [1]): 4.17% | max response (NIH3T3 [2]): -14.2% | Potency (CAOV3): inactive | Potency (Es-2): inactive | Potency (HeLa): inactive | Potency (Hek293T): inactive | Potency (JEG-3): inactive

COC(=O)N1CCC(n2ncc3c(N4CCOCC4)nc(-c4ccc(NC(=O)NC5CC5)cc4)nc32)CC1
Potency (CRL-7250): 259 nM (active) | Potency (HEK293): 291 nM (active) | Potency (HaCat [1]): 6510 nM (active) | Potency (NIH3T3 [2]): 651 nM (active) | Potency (Hek293T): 631 nM (active) | Potency (JEG-3): inactive | Potency (OV90): 501 nM (active)

Cc1ccc(C(=O)Nc2ccc(CN3CCN(C)CC3)c(C(F)(F)F)c2)cc1C#Cc1cnc2[nH]ncc2c1
Potency (CRL-7250): 58 nM (active) | Potency (HEK293): 5800 nM (active) | Potency (HaCat [1]): 1640 nM (active) | Potency (NIH3T3 [2]): 580 nM (active) | Potency (OV90): 3160 nM (active)

Cc1nc2ccc(CN(C)c3ccc(C(=O)NC(CCC(=O)O)C(=O)O)s3)cc2c(=O)[nH]1 (stereo unspecified)
outcome (CRL-7250): inactive | Potency (HEK293): 41.1 nM (active) | Potency (HaCat [1]): 10.3 nM (active) | Potency (NIH3T3 [2]): 65.1 nM (active) | Potency (C33A): inactive | Potency (CAOV3): inactive | Potency (CASKI): inactive | Potency (Hek293T): inactive | Potency (OV90): inactive

COC(C)(C)CCn1nc(Nc2c(C)cccc2C)c2cnc(Nc3ccc(OCCN4CCCC4)c(F)c3)nc21
Potency (CRL-7250): 1160 nM (active) | Potency (HEK293): 7310 nM (active) | Potency (HaCat [1]): 1300 nM (active) | Potency (NIH3T3 [2]): 411 nM (active) | Potency (Es-2): 15800 nM (active) | Potency (OV90): 14100 nM (active)

C=C[C@@]12COC(=O)C(=C)[C@@H]1[C@@H](O)[C@H](C(=C)C(=O)OC)[C@@H](O)C2
max response (CRL-7250): -65.9% | max response (HEK293): -86.5% | max response (HaCat [1]): -29% | max response (NIH3T3 [2]): -16.2% | Potency (C33A): inactive | Potency (CAOV3): inactive | Potency (CASKI): inactive | Potency (Hek293T): inactive | Potency (OV90): inactive

CCOC(=O)c1cnc2ccc(-c3cncc(NS(=O)(=O)c4ccccc4)c3)cn12
Potency (CRL-7250): 4110 nM (active) | Potency (HEK293): 1030 nM (active) | Potency (HaCat [1]): 1460 nM (active) | Potency (NIH3T3 [2]): 1160 nM (active) | Potency (CASKI): 2000 nM (active) | Potency (Es-2): 3160 nM (active) | Potency (HeLa): 1580 nM (active) | Potency (Hek293T): 1780 nM (active) | Potency (JEG-3): 7080 nM (active) | Potency (OV90): 11200 nM (active)

CC1CC(=O)C2=C(C1)C1OC1C1(O)C2C(=O)c2cccc(O)c2C1O (stereo unspecified)
max response (CRL-7250): -42.8% | max response (HEK293): -91.9% | max response (HaCat [1]): -53.4% | max response (NIH3T3 [2]): -27% | Potency (C33A): inactive | Potency (CAOV3): inactive | Potency (CASKI): inactive | Potency (Hek293T): inactive | Potency (OV90): inactive
